Data from the supplement of paper PMC10646978.
± gives the standard deviation.

Key:
Settings in all cases: modulator concentration 10 µM
[1] = tested on: RAW-Dual (murine macrophage reporter line); assay: NF-kB reporter (SEAP) activity fold change vs agonist alone; higher = enhanced NF-kB activity
Method in brief: (§1)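 In 384-well plates holding 50 000 RAW-Dual murine macrophage reporter cells per well, compound at 10 μM final was pre-incubated for 1 hour at 37 °C, after which a PRR agonist was added overnight. Supernatant SEAP read with QUANTI-Blue at 620 nm absorbance reported NF-κB, and Lucia luciferase read with QUANTI-Luc luminescence reported IRF. Fold change values come from dividing each reporter signal by the mean of agonist-only control wells on the same plate, averaged over replicate plates with propagated errors.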

[2] = tested on: RAW-Dual (murine macrophage reporter line); assay: IRF reporter (Lucia luciferase) activity fold change vs agonist alone; higher = enhanced IRF activity
Method in brief: as §1

[3] = tested on: RAW-Dual (murine macrophage reporter line); assay: viability score (confluency relative to resting cells, overnight) (fraction); higher = more viable, active = viable (0.7 or more)
Method in brief: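 Overnight exposure to 10 μM final compound was carried out on RAW-Dual macrophages in 384-well plates. IncuCyte software generated two confluency masks over all wells imaged with IncuCyte. The viability score gives confluency in relation to resting cells. A compound met the cutoff if each mask exceeded 70% of resting cells.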

[4] = agonist: CpG ODN 1826 0.5 ug/mL

Row | SMILES | NF-kB reporter [1, 4] | NF-kB reporter ([1]; agonist: LPS 0.1 ug/mL) | NF-kB reporter ([1]; agonist: MPLA […]) | IRF reporter ([2]; agonist: 3'3'-cGAMP 10 ug/mL) | IRF reporter ([2]; agonist: LPS 0.1 ug/mL) | IRF reporter ([2]; agonist: MPLA […]) | viability score [3]
1 | O=C1C(N2CCC(O)C2)CCN1CC(F)(F)F (configuration not stated) | 0.992 ± 0.12 | 1.04 ± 0.1 | 0.876 ± 0.086 | 1.03 ± 0.053 | 1.22 ± 0.079 | 1.24 ± 0.15 | 1.01 (active)
2 | CC(O)(CNC(=O)CSc1ccc(F)cc1)c1ccc(-c2ccccc2)cc1 (configuration not stated) | 1.02 ± 0.067 | 0.973 ± 0.092 | 0.935 ± 0.038 | 0.685 ± 0.049 | 1.11 ± 0.072 | 0.921 ± 0.1 | 0.992 (active)
3 | CCC(=O)N1CCCC1c1nc2ccccc2n1CCOc1ccc(Cl)cc1 (configuration not stated) | 0.717 ± 0.18 | 1.15 ± 0.063 | 1.2 ± 0.095 | 0.967 ± 0.097 | 0.992 ± 0.21 | 1.1 ± 0.1 | 0.996 (active)
4 | COc1ccc(C=C2C(=O)N(c3ccc(C(=O)O)cc3)N=C2C)cc1 | 0.794 ± 0.082 | 0.977 ± 0.072 | 1.02 ± 0.092 | 0.934 ± 0.052 | 1.22 ± 0.099 | 1.21 ± 0.17 | 1.01 (active)
5 | Cc1ccc(C=CC(=O)O)cc1S(=O)(=O)NCCO | 1.04 ± 0.2 | 0.884 ± 0.075 | 1.05 ± 0.095 | 0.988 ± 0.077 | 1.16 ± 0.2 | 0.979 ± 0.32 | 0.984 (active)
6 | O=c1[nH]c(=O)n([C@H]2C[C@H](O)[C@@H](CO)O2)cc1F | 1.65 ± 0.14 | 1.02 ± 0.12 | 1.11 ± 0.028 | 0.75 ± 0.042 | 0.923 ± 0.083 | 0.863 ± 0.067 | 0.669 (inactive)
7 | CC1(C)CC(=O)c2c(nc3ccc(Br)cc3c2N)C1.Cl | 0.513 ± 0.035 | 1.08 ± 0.067 | 0.883 ± 0.053 | 0.771 ± 0.036 | 1.07 ± 0.12 | 1.11 ± 0.11 | 0.995 (active)
8 | Cl.N=C(N)NC(=O)c1nc(Cl)c(N)nc1N.O.O | 0.856 ± 0.044 | 1.01 ± 0.087 | 1.05 ± 0.065 | 1.04 ± 0.048 | 1.2 ± 0.29 | 1.3 ± 0.46 | 0.984 (active)
9 | COc1ccc(CC(=O)Nc2nc(CSCc3ccc(F)cc3)cs2)cc1 | 0.968 ± 0.057 | 1.06 ± 0.081 | 1.08 ± 0.069 | 0.832 ± 0.036 | 0.981 ± 0.045 | 0.968 ± 0.1 | 0.941 (active)
10 | CN(C)S(=O)(=O)N1CCC(CNC(=O)NC2CCCC2)CC1 | 0.963 ± 0.098 | 1.09 ± 0.098 | 0.818 ± 0.11 | 0.958 ± 0.1 | 1.04 ± 0.062 | 0.874 ± 0.31 | 1 (active)
11 | CCOC(=O)C1CCN(C(=O)c2ccc(C#CC(C)(C)O)cc2)CC1 | 0.747 ± 0.063 | 0.845 ± 0.041 | 1.1 ± 0.1 | 0.91 ± 0.048 | 1.34 ± 0.077 | 1.46 ± 0.12 | 1.01 (active)
12 | O=c1c(O)c(-c2ccc(O)c(O)c2)oc2cc(O)cc(O)c12 | 1.06 ± 0.26 | 1.04 ± 0.093 | 1.47 ± 0.12 | 0.356 ± 0.021 | 1.08 ± 0.23 | 1.12 ± 0.14 | 0.982 (active)
13 | Cc1c(C#N)sc2nc(-c3ccccc3)nc(N=CN(C)C)c12 | 1.01 ± 0.086 | 1.05 ± 0.095 | 0.952 ± 0.027 | 0.94 ± 0.056 | 0.971 ± 0.078 | 1.03 ± 0.18 | 1 (active)
14 | C1=CC2CC1CC2CN1CCC(N2CCCCC2)CC1 (configuration not stated) | 0.089 ± 0.0093 | 0.949 ± 0.072 | 1.26 ± 0.13 | 0.578 ± 0.038 | 1.69 ± 0.099 | 1.79 ± 0.17 | 0.989 (active)
15 | NC(=O)CCC(N)C(=O)O (configuration not stated) | 1.13 ± 0.32 | 0.935 ± 0.051 | 1.03 ± 0.1 | 0.883 ± 0.049 | 1.1 ± 0.16 | 0.999 ± 0.097 | 0.997 (active)
16 | COC(CNS(=O)(=O)c1cccnc1)c1ccc(C)s1 (configuration not stated) | 1.06 ± 0.073 | 0.992 ± 0.086 | 1.01 ± 0.096 | 1.01 ± 0.04 | 1.02 ± 0.048 | 0.958 ± 0.12 | 0.997 (active)
17 | CC(C)(C)C1CCc2c(sc(NC(=O)c3cccs3)c2C(=O)N2CCCC2)C1 (configuration not stated) | 0.93 ± 0.073 | 1.06 ± 0.061 | 0.993 ± 0.13 | 0.984 ± 0.027 | 1.14 ± 0.12 | 1.03 ± 0.068 | 1.01 (active)
18 | CCNc1nc(S)nc(NC(C)C)n1 | 1.13 ± 0.085 | 1.03 ± 0.051 | 1.02 ± 0.024 | 0.731 ± 0.041 | 0.98 ± 0.13 | 0.927 ± 0.11 | 0.991 (active)
19 | CS(=O)(=O)O.Cc1ccc(NC(=O)c2ccc(CN3CCN(C)CC3)cc2)cc1Nc1nccc(-c2cccnc2)n1 | 0.119 ± 0.03 | 1.27 ± 0.28 | 1.89 ± 0.17 | 0.201 ± 0.0064 | 0.97 ± 0.18 | 1.75 ± 0.3 | 0.957 (active)
20 | CC(=NNC(=O)CNc1ccccc1C)c1ccc(Br)cc1 | 1.09 ± 0.093 | 1.01 ± 0.14 | 1.03 ± 0.098 | 0.998 ± 0.032 | 1.23 ± 0.13 | 1.38 ± 0.19 | 0.982 (active)
21 | O=C1OCCN1C1CCN(C(=O)C2(c3ccc(F)cc3)CC2)C1 (configuration not stated) | 0.862 ± 0.094 | 0.907 ± 0.16 | 1.06 ± 0.074 | 0.843 ± 0.15 | 1.28 ± 0.3 | 1.45 ± 0.51 | 0.951 (active)
22 | Cc1cc(C)nc(SCCCCSc2nc(C)cc(C)n2)n1 | 1.03 ± 0.062 | 0.975 ± 0.14 | 0.944 ± 0.025 | 1.13 ± 0.14 | 0.979 ± 0.11 | 0.909 ± 0.21 | 0.996 (active)
23 | COc1ccc([N+](=O)[O-])cc1NC(=O)c1ccccc1SC | 0.656 ± 0.079 | 0.705 ± 0.14 | 0.88 ± 0.086 | 0.945 ± 0.031 | 1.03 ± 0.23 | 1.17 ± 0.33 | 0.987 (active)
24 | C#Cc1cccc(Nc2ncnc3cc(OC)c(OCCCCCCC(=O)NO)cc23)c1 | 1.12 ± 0.058 | 1.45 ± 0.11 | 2.44 ± 0.12 | 0.563 ± 0.034 | 0.43 ± 0.029 | 0.581 ± 0.068 | 0.973 (active)
25 | CCn1c(=O)c2c(nc(/C=C/c3ccc(OC)c(OC)c3)n2C)n(CC)c1=O | 1.56 ± 0.31 | 1.27 ± 0.33 | 1.14 ± 0.094 | 0.721 ± 0.044 | 1.21 ± 0.27 | 1.32 ± 0.26 | 0.986 (active)
26 | Cl.Clc1ccc2nsnc2c1NC1=NCCN1 | 0.8 ± 0.14 | 0.932 ± 0.14 | 0.993 ± 0.076 | 0.791 ± 0.066 | 0.995 ± 0.17 | 1.06 ± 0.23 | 1 (active)
